Test results: PubChem BioAssay AID1159580 (chemical genetic matrix, 2015)
Several values for one entry are separate records, joined by “and”; a condition that tells them apart may be missing. Identical values can stand only once. The whole screen tested about 5,500 compounds, of which about 2,000 (36%) were called active. Not shown: some 18% with an inconclusive outcome. Rule as the data show it: active = normalized growth mostly below about 0.91 (no sharp cut-off); inconclusive = no clear call, values can overlap the other calls; inactive = mostly above about 0.92. Some of the results follow.

Experiment: chemical genetic growth profiling, strain panel (AID 1159580);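 also: tested at 20 µM; growth read once vehicle control cultures reached saturation at 30 °C; 1 = growth at the plate median or of vehicle wells; lower values mean less growth of the strain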
Details: growth OD

Measured: normalized growth

NS(=O)(=O)c1cc2c(cc1Cl)NC(C1CC3C=CC1C3)NS2(=O)=O (stereo unspecified)
inactive: S. cerevisiae deletion strains, locus YJR075W, strain HOC1, stronger effect = lower value 1.02 and 1.01 | S. cerevisiae deletion strains, locus YKL009W, strain mrt4, stronger effect = lower value 0.979 | S. cerevisiae deletion strains, locus YKL068W, stronger effect = lower value 0.995 | S. cerevisiae deletion strains, locus YKL085W, strain MDH1 (second series), stronger effect = lower value 0.946 | S. cerevisiae deletion strains, locus YKL085W, strain MDH1, stronger effect = lower value 0.946 | S. cerevisiae deletion strains, locus YKL160W, strain elf1, stronger effect = lower value 1.01 | S. cerevisiae deletion strains, locus YKL190W, strain CNB1, stronger effect = lower value 0.991 | S. cerevisiae deletion strains, locus YKR001C, strain vps1, stronger effect = lower value 0.997 | S. cerevisiae deletion strains, locus YKR026C, strain gcn3, stronger effect = lower value 0.976 | S. cerevisiae deletion strains, locus YKR091W, strain srl3, stronger effect = lower value 0.989 | S. cerevisiae deletion strains, locus YLL001W, strain dnm1, stronger effect = lower value 0.987 | S. cerevisiae deletion strains, locus YLL026W, stronger effect = lower value 0.988 | S. cerevisiae deletion strains, locus YLL041C, strain sdh2, stronger effect = lower value 0.997 | S. cerevisiae deletion strains, locus YLR027C, strain aat2, stronger effect = lower value 0.995 | S. cerevisiae deletion strains, locus YLR039C, strain RIC1, stronger effect = lower value 0.981 | S. cerevisiae deletion strains, locus YLR058C, strain SHM2, stronger effect = lower value 0.979 | S. cerevisiae deletion strains, locus YLR102C, strain apc9, stronger effect = lower value 0.984 | S. cerevisiae deletion strains, locus YLR113W, strain HOG1, stronger effect = lower value 1.07 | S. cerevisiae deletion strains, locus YLR221C, strain rsa3, stronger effect = lower value 1 | S. cerevisiae deletion strains, locus YLR258W, strain gsy2, stronger effect = lower value 0.98 | S. cerevisiae deletion strains, locus YLR262C, strain YPT6 (second series), stronger effect = lower value 0.999 | S. cerevisiae deletion strains, locus YLR262C, strain YPT6, stronger effect = lower value 0.962 | S. cerevisiae deletion strains, locus YLR268W, strain sec22, stronger effect = lower value 0.973 | S. cerevisiae deletion strains, locus YLR320W, strain mms22, stronger effect = lower value 0.99 | S. cerevisiae deletion strains, locus YLR330W, strain CHS5, stronger effect = lower value 0.989 | S. cerevisiae deletion strains, locus YLR342W, strain FKS1 (second series), stronger effect = lower value 1.1 | S. cerevisiae deletion strains, locus YLR342W, strain FKS1, stronger effect = lower value 0.995 | S. cerevisiae deletion strains, locus YLR357W, strain rsc2, stronger effect = lower value 0.984 | S. cerevisiae deletion strains, locus YLR370C, strain arc18, stronger effect = lower value 0.992 | S. cerevisiae deletion strains, locus YLR371W, strain rom2, stronger effect = lower value 0.995 | S. cerevisiae deletion strains, locus YLR384C, strain iki3, stronger effect = lower value 0.993 | S. cerevisiae deletion strains, locus YLR418C, strain cdc73, stronger effect = lower value 0.961 | S. cerevisiae deletion strains, locus YML016C, strain PPZ1, stronger effect = lower value 0.998 | S. cerevisiae deletion strains, locus YML032C, strain rad52, stronger effect = lower value 1.02 | S. cerevisiae deletion strains, locus YML120C, strain ndi1, stronger effect = lower value 1 | S. cerevisiae deletion strains, locus YML124C, strain tub3, stronger effect = lower value 1 | S. cerevisiae deletion strains, locus YMR058W, strain fet3, stronger effect = lower value 0.996 | S. cerevisiae deletion strains, locus YMR078C, strain ctf18, stronger effect = lower value 0.986 | S. cerevisiae deletion strains, locus YMR125W, strain sto1, stronger effect = lower value 0.973 | S. cerevisiae deletion strains, locus YMR129W, stronger effect = lower value 0.981 | S. cerevisiae deletion strains, locus YMR205C, strain PFK2, stronger effect = lower value 0.951 | S. cerevisiae deletion strains, locus YMR223W, strain ubp8, stronger effect = lower value 1.05 | S. cerevisiae deletion strains, locus YMR231W, strain pep5, stronger effect = lower value 0.992 | S. cerevisiae deletion strains, locus YMR263W, strain SAP30, stronger effect = lower value 0.988 | S. cerevisiae deletion strains, locus YMR307W, strain GAS1, stronger effect = lower value 1.06 and 1 | S. cerevisiae deletion strains, locus YNL067W, strain RPL9B, stronger effect = lower value 1 | S. cerevisiae deletion strains, locus YNL071W, strain lat1, stronger effect = lower value 0.986 | S. cerevisiae deletion strains, locus YNL128W, strain TEP1, stronger effect = lower value 0.94 | S. cerevisiae deletion strains, locus YNL153C, strain GIM3, stronger effect = lower value 0.981 | S. cerevisiae deletion strains, locus YNL175C, strain NOP13, stronger effect = lower value 0.978 | S. cerevisiae deletion strains, locus YNL183C, strain NPR1, stronger effect = lower value 0.978 | S. cerevisiae deletion strains, locus YNL197C, strain WHI3, stronger effect = lower value 0.982 | S. cerevisiae deletion strains, locus YNL209W, strain ssb2, stronger effect = lower value 1 | S. cerevisiae deletion strains, locus YNL224C, strain SQS1, stronger effect = lower value 0.992 | S. cerevisiae deletion strains, locus YNL233W, strain BNI4, stronger effect = lower value 1 | S. cerevisiae deletion strains, locus YNL248C, strain rpa49, stronger effect = lower value 0.999 | S. cerevisiae deletion strains, locus YNL250W, strain rad50, stronger effect = lower value 0.999 | S. cerevisiae deletion strains, locus YNL271C, strain bni1, stronger effect = lower value 1 | S. cerevisiae deletion strains, locus YNL298W, strain CLA4, stronger effect = lower value 0.988 | S. cerevisiae deletion strains, locus YNL307C, strain MCK1, stronger effect = lower value 1.02 | S. cerevisiae deletion strains, locus YNL322C, strain KRE1 (second series), stronger effect = lower value 1 | S. cerevisiae deletion strains, locus YNL322C, strain KRE1, stronger effect = lower value 0.988 | S. cerevisiae deletion strains, locus YNR049C, strain mso1, stronger effect = lower value 0.989 | S. cerevisiae deletion strains, locus YNR052C, strain pop2, stronger effect = lower value 0.987 | S. cerevisiae deletion strains, locus YOL006C, strain TOP1, stronger effect = lower value 1.02 | S. cerevisiae deletion strains, locus YOL012C, strain htz1 1.21 | S. cerevisiae deletion strains, locus YOL147C, strain pex11, stronger effect = lower value 0.993 | S. cerevisiae deletion strains, locus YOR001W, strain rrp6, stronger effect = lower value 0.997 | S. cerevisiae deletion strains, locus YOR061W, strain CKA2, stronger effect = lower value 0.959 | S. cerevisiae deletion strains, locus YOR069W, strain VPS5, stronger effect = lower value 0.995 | S. cerevisiae deletion strains, locus YOR070C, strain gyp1, stronger effect = lower value 0.993 | S. cerevisiae deletion strains, locus YOR080W, strain dia2, stronger effect = lower value 0.993 | S. cerevisiae deletion strains, locus YOR083W, strain WHI5 (second series), stronger effect = lower value 0.989 | S. cerevisiae deletion strains, locus YOR083W, strain WHI5, stronger effect = lower value 1 | S. cerevisiae deletion strains, locus YOR106W, strain vam3, stronger effect = lower value 1 | S. cerevisiae deletion strains, locus YOR136W, strain idh2, stronger effect = lower value 0.998 | S. cerevisiae deletion strains, locus YOR144C, strain elg1, stronger effect = lower value 0.991 | S. cerevisiae deletion strains, locus YOR184W, strain ser1, stronger effect = lower value 1.06 | S. cerevisiae deletion strains, locus YOR231W, strain MKK1, stronger effect = lower value 1.06 | S. cerevisiae deletion strains, locus YOR265W, strain rbl2, stronger effect = lower value 0.999 | S. cerevisiae deletion strains, locus YOR270C, strain vph1, stronger effect = lower value 0.984 | S. cerevisiae deletion strains, locus YOR290C, strain snf2, stronger effect = lower value 1.01 | S. cerevisiae deletion strains, locus YOR316C, strain cot1, stronger effect = lower value 0.98 | S. cerevisiae deletion strains, locus YPL051W, strain arl3, stronger effect = lower value 0.997 | S. cerevisiae deletion strains, locus YPL055C, strain LGE1, stronger effect = lower value 0.977 | S. cerevisiae deletion strains, locus YPL078C, strain atp4, stronger effect = lower value 0.998 | S. cerevisiae deletion strains, locus YPL106C, strain sse1, stronger effect = lower value 0.96 | S. cerevisiae deletion strains, locus YPL240C, strain hsp82, stronger effect = lower value 0.982 | S. cerevisiae deletion strains, locus YPL241C, strain CIN2, stronger effect = lower value 0.981 and 0.988 | S. cerevisiae deletion strains, locus YPL256C, strain CLN2, stronger effect = lower value 1.04 | S. cerevisiae deletion strains, locus YPR119W, strain clb2, stronger effect = lower value 0.996 | S. cerevisiae deletion strains, locus YPR141C, strain kar3, stronger effect = lower value 0.979 | S. cerevisiae deletion strains, locus YPR163C, strain tif3, stronger effect = lower value 0.997 | S. cerevisiae deletion strains, locus YPR167C, strain met16, stronger effect = lower value 0.977 | S. cerevisiae deletion strains, strain wtn01, stronger effect = lower value 0.969 | S. cerevisiae strains, strain wild type, stronger effect = lower value 0.998
